Results taken from PubChem BioAssay (EPA / NIEHS).
Calls of active or inactive are those of the source. The calls were made as follows: active = hit-call score of the fitted dose curve at least 0.9, where 1 is the maximum; inactive = score below 0.9.

Assays:
[1] = BSK_KF3CT_SRB: Viability Assessment in the BioMAP Diversity Plus: KF3CT Assay (AID 2283069); conditions: primary human keratinocytes with fibroblasts;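 also: total protein by sulforhodamine B staining as a cytotoxicity measure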
Summary of the method: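 Keratinocytes co-cultured with foreskin fibroblasts (human primary); chemical added, 24 h; fix 10% TCA, stain 0.1% SRB, A560. Bidirectional fit vs DMSO.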

[2] = read-out: Interleukin-1 alpha (IL1a), IL1A (gene 3552); experiment: BSK_KF3CT_IL1a: BioMAP Diversity Plus: KF3CT Assay for Interleukin-1 alpha (IL1a) Biomarker Activity (AID 2283070); conditions: primary human keratinocytes with fibroblasts; actives raise or lower the signal
Summary of the method: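 Chemicals were dosed onto co-cultured human keratinocytes and foreskin fibroblasts, IL-1a was quantified by ELISA at 24 h, and activity was fitted in both directions relative to DMSO controls.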

[3] = read-out: TIMP metallopeptidase inhibitor 2 (TIMP2), TIMP2 (gene 7077); experiment: BSK_KF3CT_TIMP2: BioMAP Diversity Plus: KF3CT Assay for TIMP metallopeptidase inhibitor 2 (TIMP2) Biomarker Activity (AID 2283071); conditions: primary human keratinocytes with fibroblasts; actives raise or lower the signal
Summary of the method: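 Human primary keratinocyte/foreskin fibroblast co-culture dosed with chemical and sampled at 24 h. TIMP-2 levels quantified by ELISA; bidirectional fitting against DMSO negative control as baseline.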

[4] = read-out: C-C motif chemokine 2 (Homo sapiens) (UniProt P13500); experiment: BSK_KF3CT_MCP1: BioMAP Diversity Plus: KF3CT Assay for Monocyte Chemoattractant Protein 1 (MCP1/CCL2) Biomarker Activity (AID 2283073); conditions: primary human keratinocytes with fibroblasts; actives raise or lower the signal
Summary of the method: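 Human keratinocyte–foreskin fibroblast co-culture; MCP-1 measured by ELISA 24 h after dosing. Bidirectional fit vs DMSO; cytotoxicity tracked by SRB total protein in parallel cultures.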

[5] = read-out: urokinase plasminogen activator (uPA), PLAU (gene 5328); experiment: BSK_KF3CT_uPA: BioMAP Diversity Plus: KF3CT Assay for urokinase plasminogen activator (uPA) Biomarker Activity (AID 2283075); conditions: primary human keratinocytes with fibroblasts; actives raise or lower the signal
Summary of the method: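 ELISA readout of uPA, analyzed for signal gain or loss relative to DMSO, from a human primary keratinocyte–foreskin fibroblast co-culture measured 24 h after chemical treatment.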

[6] = read-out: E-selectin (Homo sapiens) (UniProt P16581); experiment: BSK_LPS_Eselectin: BioMAP Diversity Plus: LPS Assay for Eselectin Biomarker Activity (AID 2283077); conditions: primary human HUVEC with PBMC; actives raise or lower the signal
Summary of the method: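 Human umbilical vein endothelial cells co-cultured with PBMC under LPS stimulation; cell-surface E-selectin measured by ELISA 24 h after dosing. Change in either direction versus DMSO, with SRB total-protein staining in parallel cultures for cytotoxicity.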

[7] = read-out: Interleukin-8 (IL8), CXCL8 (gene 3576); experiment: BSK_LPS_IL8: BioMAP Diversity Plus: LPS Assay for Interleukin-8 (IL8) Biomarker Activity (AID 2283078); conditions: primary human HUVEC with PBMC; actives raise or lower the signal
Summary of the method: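 Human umbilical vein endothelial cells co-cultured with PBMC, LPS-stimulated, exposed to compound for 24 h. IL-8 quantified by ELISA; fitted in both directions against DMSO, with SRB total-protein staining of parallel cultures for cytotoxicity.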

[8] = BSK_LPS_SRB: Viability Assessment in the BioMAP Diversity Plus: LPS Assay (AID 2283079); conditions: primary human HUVEC with PBMC;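 also: total protein by sulforhodamine B absorbance as a cytotoxicity measure; measured one day after compound addition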
Summary of the method: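 Co-culture of human umbilical vein endothelial cells and PBMC, read 24 h after dosing. Total protein by 0.1% SRB staining after 10% TCA fixation, absorbance at 560 nm; bidirectional fit against DMSO.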

[9] = read-out: Monocyte Chemoattractant Protein-1 (MCP1), CCL2 (gene 6347); experiment: BSK_LPS_MCP1: BioMAP Diversity Plus: LPS Assay for Monocyte Chemoattractant Protein-1 (MCP1) Biomarker Activity (AID 2283081); conditions: primary human HUVEC with PBMC; actives raise or lower the signal;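 as to AC50: secreted MCP-1 protein quantified by ELISA in culture supernatant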
Summary of the method: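 Human umbilical vein endothelial cells co-cultured with PBMC, LPS-stimulated; secreted MCP-1 measured by ELISA 24 h after compound addition. Bidirectional curve fitting against DMSO baseline; SRB total-protein staining in parallel cultures for cytotoxicity.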

[10] = BSK_LPS_PGE2: BioMAP Diversity Plus: LPS Assay for Prostaglandin E2 (PGE2) Biomarker Activity (AID 2283082); conditions: primary human HUVEC with PBMC; actives raise or lower the signal
Summary of the method: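 HUVEC plus PBMC co-culture stimulated with LPS; secreted PGE2 quantified by ELISA 24 h after chemical dosing. Activity fitted bidirectionally against DMSO as negative control and baseline; parallel SRB total-protein staining served as cytotoxicity check.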

[11] = read-out: Tissue Factor, F3 (gene 2152); experiment: BSK_LPS_TissueFactor: BioMAP Diversity Plus: LPS Assay for Tissue Factor Biomarker Activity (AID 2283084); conditions: primary human HUVEC with PBMC; actives raise or lower the signal
Summary of the method: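 Human umbilical vein endothelial cells co-cultured with PBMC were dosed with compound. Cell-surface CD142 was measured by ELISA 24 h later. Activity was fitted bidirectionally against DMSO, with SRB total-protein staining in parallel cultures for cytotoxicity.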

[12] = read-out: Tumor necrosis factor (Homo sapiens) (UniProt P01375); experiment: BSK_LPS_TNFa: BioMAP Diversity Plus: LPS Assay for Tumour Necrosis Factor alpha (TNFa) Biomarker Activity (AID 2283085); conditions: primary human HUVEC with PBMC; actives raise or lower the signal
Summary of the method: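 Human umbilical vein endothelial cells co-cultured with PBMC were exposed to test chemical and TNFa measured by ELISA 24 h after dosing. Bidirectional curve fitting was done relative to DMSO as negative control and baseline.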

[13] = read-out: Vascular cell adhesion molecule 1 (VCAM1), VCAM1 (gene 7412); experiment: BSK_LPS_VCAM1: BioMAP Diversity Plus: LPS Assay for Vascular cell adhesion molecule 1 (VCAM1) Biomarker Activity (AID 2283086); conditions: primary human HUVEC with PBMC; actives raise or lower the signal
Summary of the method: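 Human umbilical vein endothelial cells co-cultured with peripheral blood mononuclear cells under LPS stimulation were exposed to test chemical for 24 h. VCAM-1 levels were then measured by ELISA, with bidirectional curve fitting relative to DMSO as negative control and baseline.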

CD38, CD38 (gene 952) = experiment: BSK_SAg_CD38: BioMAP Diversity Plus: SAg Assay for CD38 Biomarker Activity (AID 2283087); conditions: primary human HUVEC with PBMC; actives raise or lower the signal
Summary of the method: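 Fluorescence ELISA of cell-surface CD38 served as the read-out, with either increase or decrease fitted against DMSO controls. Cells were a human umbilical vein endothelium plus PBMC co-culture under SEB/TSST-1 stimulation, measured 24 h after dosing.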

CD40, CD40 (gene 958) = experiment: BSK_SAg_CD40: BioMAP Diversity Plus: SAg Assay for CD40 Biomarker Activity (AID 2283088); conditions: primary human HUVEC with PBMC; actives raise or lower the signal
Summary of the method: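 HUVEC plus PBMC co-culture, superantigen-activated, with CD40 read by ELISA 24 h after dosing. Curves fitted in both directions against DMSO. Overt cytotoxicity checked by parallel SRB total-protein staining.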

CD69, CD69 (gene 969) = experiment: BSK_SAg_CD69: BioMAP Diversity Plus: SAg Assay for CD69 Biomarker Activity (AID 2283089); conditions: primary human HUVEC with PBMC; actives raise or lower the signal;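 as to AC50: cell surface CD69 protein quantified by ELISA with fluorescence detection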
Summary of the method: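 HUVEC co-cultured with PBMC were dosed with chemical, and CD69 was measured by ELISA with fluorescence read-out 24 h later. Bidirectional curve fitting used DMSO as negative control and activity baseline.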

[14] = read-out: Monocyte Chemoattractant Protein-1 (MCP1), CCL2 (gene 6347); experiment: BSK_SAg_MCP1: BioMAP Diversity Plus: SAg Assay for Monocyte Chemoattractant Protein-1 (MCP1) Biomarker Activity (AID 2283090); conditions: primary human HUVEC with PBMC; actives raise or lower the signal
Summary of the method: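 MCP-1 levels in the endothelial–PBMC SAg co-culture were quantified by ELISA at 24 h post-dosing; both increases and decreases versus DMSO scored. Cytotoxicity monitored by SRB total protein in parallel cultures.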

[15] = read-out: Monokine induced gamma interferon (MIG), CXCL9 (gene 4283); experiment: BSK_SAg_MIG: BioMAP Diversity Plus: SAg Assay for Monokine induced gamma interferon (MIG) Biomarker Activity (AID 2283092); conditions: primary human HUVEC with PBMC; actives raise or lower the signal
Summary of the method: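 HUVEC plus human PBMC co-culture, chemicals dosed and MIG (CXCL9) quantified by ELISA at 24 h. Bidirectional curve fitting against DMSO as negative control and baseline, so both gain and loss of signal count as activity.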

[16] = BSK_SAg_Proliferation: Cell Proliferation Assessment in the BioMAP Diversity Plus: SAg Assay (AID 2283095); conditions: primary human HUVEC with PBMC;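 also: relative cell number as total protein by SRB absorbance in sub-confluent culture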
Summary of the method: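 Human umbilical vein endothelial cells co-cultured with peripheral blood mononuclear cells; total protein measured by sulforhodamine B staining (0.1% SRB after 10% TCA fixation), absorbance at 560 nm, at 96 h. Bidirectional fit against DMSO baseline.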

[17] = BSK_SAg_SRB: Viability Assessment in the BioMAP Diversity Plus: SAg Assay (AID 2283096); conditions: primary human HUVEC with PBMC;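 also: cells read one day after compound addition; hits may be either gain or loss of signal compared with DMSO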
Summary of the method: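 Total protein by sulforhodamine B staining, 24 h after dosing, in HUVEC–PBMC co-culture; DMSO-referenced bidirectional fitting.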

Measured: AC50

Sequence of E-selectin (Homo sapiens) (P16581 whole entry, looked up): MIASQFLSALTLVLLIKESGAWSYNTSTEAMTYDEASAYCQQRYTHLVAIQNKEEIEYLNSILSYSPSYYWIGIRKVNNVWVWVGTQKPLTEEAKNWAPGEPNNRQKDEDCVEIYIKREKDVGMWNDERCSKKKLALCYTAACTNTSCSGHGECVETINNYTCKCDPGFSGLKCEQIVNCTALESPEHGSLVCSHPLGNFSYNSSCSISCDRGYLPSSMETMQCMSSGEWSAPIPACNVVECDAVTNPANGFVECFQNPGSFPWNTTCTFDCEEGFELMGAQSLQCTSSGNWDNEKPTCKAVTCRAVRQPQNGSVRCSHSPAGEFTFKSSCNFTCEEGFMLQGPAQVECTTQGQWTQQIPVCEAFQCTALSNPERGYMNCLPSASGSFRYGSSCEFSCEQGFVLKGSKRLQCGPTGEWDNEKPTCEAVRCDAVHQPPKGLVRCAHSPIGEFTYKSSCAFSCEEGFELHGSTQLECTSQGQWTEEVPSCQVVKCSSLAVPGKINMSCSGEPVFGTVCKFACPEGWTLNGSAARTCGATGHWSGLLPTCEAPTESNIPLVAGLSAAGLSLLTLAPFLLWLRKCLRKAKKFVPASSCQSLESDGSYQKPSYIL
Sequence of Tumor necrosis factor (Homo sapiens) (P01375 whole entry, looked up): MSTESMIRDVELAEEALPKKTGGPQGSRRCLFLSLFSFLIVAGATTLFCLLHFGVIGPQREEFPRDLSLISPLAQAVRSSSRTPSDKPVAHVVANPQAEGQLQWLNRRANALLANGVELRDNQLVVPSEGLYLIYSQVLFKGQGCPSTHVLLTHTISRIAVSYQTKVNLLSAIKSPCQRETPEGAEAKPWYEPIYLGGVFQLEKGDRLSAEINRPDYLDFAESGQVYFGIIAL

Sc1nc2ccccc2s1
active: [8] 3.97 µM | [9] 0.504 µM | [11] 4.28 µM
inactive: all other assays above

CCCCCCCCCCC1CO1 (stereo not given)
active: [1] 33.4 µM | [2] 25.3 µM | [3] 24.2 µM | [4] 20 µM | [5] 28 µM | [6] 36.1 µM | [7] 37.5 µM | [8] 20 µM | [9] 31.7 µM | [11] 38.5 µM | [12] 30.9 µM | [13] 32.3 µM | CD40, CD40 (gene 958) 20 µM | CD69, CD69 (gene 969) 36.7 µM | [16] 32.5 µM
inactive: [10] | CD38, CD38 (gene 952) | [14] | [15] | [17]

Cc1cccnc1
inactive: all assays above

CN(C)CCC(c1ccc(Cl)cc1)c1ccccn1 (stereo not given)
inactive: all assays above
